# Values joined by “and” are separate entries in the source; they are usually repeats but may differ in a detail not shown here. Equal entries are not always repeated.
# Tested on: Plasmodium falciparum
# Assay: GSK_TCMDC: Inhibition of Plasmodium falciparum Dd2 in whole red blood cells, using parasite LDH activity as an index of growth. Test compounds present at 2uM
# Type: functional
row,Structure (SMILES),Inhibition
1,CNCCNCc1ccc(-c2ccc(-c3nc4cc(F)ccc4[nH]3)s2)cc1.O=C(O)C(F)(F)F,55%
2,c1ccc(C(c2ccccc2)N2CCN(C(c3cccnc3)c3nnnn3C3CCCC3)CC2)cc1 (stereo not given),59%
3,COc1cc(NC(=O)c2ccc(-c3ccc(C(C)=O)cc3)s2)ccc1OCCN1CCCC1,63%
4,Cc1cccc2nc(-c3cccc(-c4ccc(C(=O)N5CCCCC5C(C)O)cc4)c3)[nH]c12 (stereo not given),91%
5,O=c1nc2[nH]c3ccccc3n2c(=O)[nH]1,0%
6,Cc1nnsc1C(=O)Nc1ccc(-c2cccc(-c3nc4cccc(C)c4[nH]3)c2)cc1,47%
7,CCCCOc1ccc(C(O)C(CN2CCCCC2)c2ccccc2)cc1 (stereo not given),84%
8,CCCc1c(Cl)cc(CNCCCNc2nc3ccncc3[nH]2)cc1Cl,0%
9,CN1CCC(NCc2ccc(-c3ccc(S(=O)(=O)NCc4ccccc4)s3)cc2)CC1.O=C(O)C(F)(F)F,95%
10,COc1ccc2nccc(N(C)CC3(O)CCN(CC(O)c4ccc5c(c4)NC(=O)CS5)CC3)c2n1.Cl (stereo not given),0%
11,CCC(CC)(Cc1ccccc1)NC(=O)[C@H](Cc1ccc(OC)c(OC)c1)Nc1ccc(C#N)c2ccccc12.O=C(O)C(F)(F)F,69%
12,Cc1cc(-c2ccc3c(c2)CCN(CCC2CCC(NC(=O)/C=C/c4ccccc4F)CC2)CC3)on1.Cl (stereo not given),13%
13,CCCCCCCN(Cc1ccc(OC(C)(C)C(=O)OCC)cc1)C(=O)Nc1ccccc1OC(F)(F)F,68%
14,O=C(Nc1cccnc1)c1ccc(-c2cc3ccncc3cc2OC2CCNCC2)s1,12%
15,CCCNC(=O)Nc1cc2cc(-c3cccc(CN4CCCCC4)c3)ccc2n2c(C)nnc12,50%
16,Cc1[nH]c(C)c(-c2ccc(C#Cc3ccc(F)cc3F)cc2)c(=O)c1Br,98%
17,COc1cc(Cc2cnc(N)nc2N)cc(OC)c1OCCCCCN1C(=O)c2ccccc2C1=O,4%
18,O=C(Nc1ccc(Cl)c(C(F)(F)F)c1)Nc1ccc(Cl)c(C(F)(F)F)c1,96%
19,Cc1ccc(O)cc1Nc1ccnc2cc(-c3ccccc3)ccc12.Cl,99%
20,O=C(C=Cc1ccc(Cl)c(Cl)c1)NCCCCCN1CCC(CCNS(=O)(=O)c2ccc(Br)cc2)CC1,0%

row,Structure (SMILES),Inhibition
1,CC(C)NCc1cccc(-c2cccc(NC(=O)c3cccc(Cl)c3)c2)c1.O=C(O)C(F)(F)F,38%
2,COc1ccc2ncc(F)c(CCN3CC(O)C(CNCc4ccc5oc(=O)ccc5c4)C3)c2n1.Cl (stereo not given),6%
3,Cc1[nH]c(C)c(C(F)(F)F)c(=O)c1-c1ccc(Oc2ccc(OC(F)(F)F)cc2)cc1,96%
4,COc1ccc2c(NN=Cc3ccc(Cl)cc3)ccnc2c1,100%
5,Cc1cc2c(cc1Cl)N(C(=O)Nc1cc(F)cc(-c3cncnc3)c1)CC2,59%
6,NS(=O)(=O)c1cncc(-c2ccc3nccc(-c4cn[nH]c4)c3n2)c1,100%
7,Fc1ccc2[nH]c(-c3ccc(-c4cccc(CN5CCCCC5)c4)cc3)nc2c1.O=C(O)C(F)(F)F,100%
8,Cc1[nH]c(C)c(-c2ccc(-c3ccc(C(F)(F)F)cc3C(F)(F)F)nc2)c(=O)c1Br,97%
9,Cc1cc(C)c(C)c(S(=O)(=O)N2CCCCC(c3ccc(F)c(F)c3)=N2)c1C,60%
10,CC(Cc1ccc(OCC(=O)NCC2CCN(CCc3cccc(Cl)c3)CC2)cc1)NCCc1cccc(Cl)c1.Cl (stereo not given),85%
11,CC(Cc1ccc(NC(=O)c2ccc(CNCCCCc3ccccc3)cc2)cc1)NCCc1cccc(Cl)c1.Cl (stereo not given),96%
12,O=C1COC2(CN1C1CCN(Cc3ccc(O)c(Cl)c3)C1)c1ccccc1-c1ccccc12.O=CO (stereo not given),63%
13,O=C(Cc1cn(-c2ccccc2)nc1-c1ccc(Cl)cc1)Nc1nccs1,8%
14,O=C(/C=C/c1ccc(Cl)c(Cl)c1)NCCCCCN1CCC(c2c[nH]c3ccccc23)C(O)C1 (stereo not given),9% and 0%
15,Cc1cc(CN2CC[C@H](NC(=O)c3ccc(Cl)c(Cl)c3)C2)ccc1OC1CCN(C)C1.O=C(O)C(F)(F)F (stereo not given in full),24%
16,Cc1nc2nc(N)nc(N)c2c(C)c1Cc1ccc(C(N)=O)cc1.Cl,0%
17,N=C(N)c1ccc(Nc2nccc(Nc3nc(-c4ccccc4)cs3)n2)cc1.O=C(O)C(F)(F)F,75%
18,c1cn(CCCNc2ncc(-c3ccsc3)c(-c3nccs3)n2)cn1,51%
19,COc1cc2nc(N3CCC(CNC(=O)c4cccc5cc[nH]c45)CC3)nc(N)c2cc1OC,24%
20,COc1ccc(NC(=O)c2cc(-c3ccc(NC(C)=O)cc3)cnc2N)cc1,5%

# Tested on: HepG2
# Assay: GSK_TCMDC: Percent inhibition of human HepG2 cell line. Test compounds present at 10uM.
# Type: functional
row,Structure (SMILES),Inhibition
1,CNCCNCc1ccc(-c2ccc(-c3nc4cc(F)ccc4[nH]3)s2)cc1.O=C(O)C(F)(F)F,22%
2,c1ccc(C(c2ccccc2)N2CCN(C(c3cccnc3)c3nnnn3C3CCCC3)CC2)cc1 (stereo not given),4%
3,COc1cc(NC(=O)c2ccc(-c3ccc(C(C)=O)cc3)s2)ccc1OCCN1CCCC1,31%
4,Cc1cccc2nc(-c3cccc(-c4ccc(C(=O)N5CCCCC5C(C)O)cc4)c3)[nH]c12 (stereo not given),26%
5,O=c1nc2[nH]c3ccccc3n2c(=O)[nH]1,21%
6,Cc1nnsc1C(=O)Nc1ccc(-c2cccc(-c3nc4cccc(C)c4[nH]3)c2)cc1,23%
7,CCCCOc1ccc(C(O)C(CN2CCCCC2)c2ccccc2)cc1 (stereo not given),7%
8,CCCc1c(Cl)cc(CNCCCNc2nc3ccncc3[nH]2)cc1Cl,23%
9,CN1CCC(NCc2ccc(-c3ccc(S(=O)(=O)NCc4ccccc4)s3)cc2)CC1.O=C(O)C(F)(F)F,77%
10,COc1ccc2nccc(N(C)CC3(O)CCN(CC(O)c4ccc5c(c4)NC(=O)CS5)CC3)c2n1.Cl (stereo not given),1%
11,CCC(CC)(Cc1ccccc1)NC(=O)[C@H](Cc1ccc(OC)c(OC)c1)Nc1ccc(C#N)c2ccccc12.O=C(O)C(F)(F)F,16%
12,Cc1cc(-c2ccc3c(c2)CCN(CCC2CCC(NC(=O)/C=C/c4ccccc4F)CC2)CC3)on1.Cl (stereo not given),26%
13,CCCCCCCN(Cc1ccc(OC(C)(C)C(=O)OCC)cc1)C(=O)Nc1ccccc1OC(F)(F)F,0%
14,O=C(Nc1cccnc1)c1ccc(-c2cc3ccncc3cc2OC2CCNCC2)s1,0%
15,CCCNC(=O)Nc1cc2cc(-c3cccc(CN4CCCCC4)c3)ccc2n2c(C)nnc12,60%
16,Cc1[nH]c(C)c(-c2ccc(C#Cc3ccc(F)cc3F)cc2)c(=O)c1Br,11%
17,COc1cc(Cc2cnc(N)nc2N)cc(OC)c1OCCCCCN1C(=O)c2ccccc2C1=O,5%
18,O=C(Nc1ccc(Cl)c(C(F)(F)F)c1)Nc1ccc(Cl)c(C(F)(F)F)c1,1%
19,Cc1ccc(O)cc1Nc1ccnc2cc(-c3ccccc3)ccc12.Cl,45%
20,O=C(C=Cc1ccc(Cl)c(Cl)c1)NCCCCCN1CCC(CCNS(=O)(=O)c2ccc(Br)cc2)CC1,58%

row,Structure (SMILES),Inhibition
1,CC(C)NCc1cccc(-c2cccc(NC(=O)c3cccc(Cl)c3)c2)c1.O=C(O)C(F)(F)F,36%
2,COc1ccc2ncc(F)c(CCN3CC(O)C(CNCc4ccc5oc(=O)ccc5c4)C3)c2n1.Cl (stereo not given),18%
3,Cc1[nH]c(C)c(C(F)(F)F)c(=O)c1-c1ccc(Oc2ccc(OC(F)(F)F)cc2)cc1,0%
4,COc1ccc2c(NN=Cc3ccc(Cl)cc3)ccnc2c1,8%
5,Cc1cc2c(cc1Cl)N(C(=O)Nc1cc(F)cc(-c3cncnc3)c1)CC2,0%
6,NS(=O)(=O)c1cncc(-c2ccc3nccc(-c4cn[nH]c4)c3n2)c1,33%
7,Fc1ccc2[nH]c(-c3ccc(-c4cccc(CN5CCCCC5)c4)cc3)nc2c1.O=C(O)C(F)(F)F,10%
8,Cc1[nH]c(C)c(-c2ccc(-c3ccc(C(F)(F)F)cc3C(F)(F)F)nc2)c(=O)c1Br,30%
9,Cc1cc(C)c(C)c(S(=O)(=O)N2CCCCC(c3ccc(F)c(F)c3)=N2)c1C,5%
10,CC(Cc1ccc(OCC(=O)NCC2CCN(CCc3cccc(Cl)c3)CC2)cc1)NCCc1cccc(Cl)c1.Cl (stereo not given),100%
11,CC(Cc1ccc(NC(=O)c2ccc(CNCCCCc3ccccc3)cc2)cc1)NCCc1cccc(Cl)c1.Cl (stereo not given),100%
12,O=C1COC2(CN1C1CCN(Cc3ccc(O)c(Cl)c3)C1)c1ccccc1-c1ccccc12.O=CO (stereo not given),5%
13,O=C(Cc1cn(-c2ccccc2)nc1-c1ccc(Cl)cc1)Nc1nccs1,9%
14,O=C(/C=C/c1ccc(Cl)c(Cl)c1)NCCCCCN1CCC(c2c[nH]c3ccccc23)C(O)C1 (stereo not given),34% and 12%
15,Cc1cc(CN2CC[C@H](NC(=O)c3ccc(Cl)c(Cl)c3)C2)ccc1OC1CCN(C)C1.O=C(O)C(F)(F)F (stereo not given in full),71%
16,Cc1nc2nc(N)nc(N)c2c(C)c1Cc1ccc(C(N)=O)cc1.Cl,55%
17,N=C(N)c1ccc(Nc2nccc(Nc3nc(-c4ccccc4)cs3)n2)cc1.O=C(O)C(F)(F)F,13%
18,c1cn(CCCNc2ncc(-c3ccsc3)c(-c3nccs3)n2)cn1,0%
19,COc1cc2nc(N3CCC(CNC(=O)c4cccc5cc[nH]c45)CC3)nc(N)c2cc1OC,33%
20,COc1ccc(NC(=O)c2cc(-c3ccc(NC(C)=O)cc3)cnc2N)cc1,10%
